# Shown are actives, neighbours in structure and some others; about 2.9% of the full set was active somewhere.
# SNCA viab count: counter-screen for SNCA expression inhibitors: cell viability. HEK-293-SNCA-luc viability, GF-AFC fluorescence, 24 h. Potency, µM (titrated, usually from 57.1 µM), inactives show at the highest dose activity change, negative = cytotoxicity, hits mostly cytotoxic. actives 0.12% (n = 150,000). AID 1671193;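 note: potency is the fitted concentration of half-maximal effect; 0% = DMSO-treated cells and -100% = medium-only wells without cells; nearly all actives have a fitted effect of over 30% in size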
#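 Cytotoxicity counterscreen: after 24 h compound treatment of genome-edited SNCA-luciferase HEK-293 cells, live-cell protease substrate GF-AFC read by fluorescence after 30 min; activity scaled between DMSO (0%) and medium-only (-100%), curves Hill-fitted.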
# IP6K1 inh: blocks human inositol hexakisphosphate kinase 1. Q92551. IP6K1 kinase, ADP-Glo luminescence, 2 h; stronger effect = lower value. activity change, % (series mostly up to about 58 µM). actives 0.81% (n = 140,000). AID 1645851; in the data active = activity change below about -25%; note: % is set by controls: 0 for no effect and ±100 for the full control effect
#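 ADP-Glo luminescence measures ADP made by human IP6K1 during a 2 h RT reaction with ATP/IP6 (mix at 1.3 mM/130 uM); top library doses 57.5 and 19.1 uM final.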
# SNCA expr inhib: SNCA gene expression inhibition. actives 0.17% (n = 140,000). HEK-293 SNCA-luciferase knock-in, luminescence, 24 h. Potency, µM (series often up to 57.2 µM), for inactives: at the highest dose activity change, negative = inhibition, usual class: inhibitors;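 note: potency is the fitted concentration of half-maximal effect; plate controls were DMSO cells for no effect and cell-free wells for full effect; nearly all actives have a fitted effect of over 45% in size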
# KDM5B inh: inhibitors of human KDM5B histone demethylase. AID 1347165. actives 2.6% (n = 220,000). Q9UGL1. Potency, µM (top dose mostly 57.7 µM), usual class: inhibitors. KDM5B demethylase, FDH-coupled NADH fluorescence (FDH is formaldehyde dehydrogenase); note: potency is the fitted concentration of half-maximal effect; 0% is about no effect; nearly all actives have a fitted effect of over 70% in size
# Target sequence (Q9UGL1 whole entry, looked up): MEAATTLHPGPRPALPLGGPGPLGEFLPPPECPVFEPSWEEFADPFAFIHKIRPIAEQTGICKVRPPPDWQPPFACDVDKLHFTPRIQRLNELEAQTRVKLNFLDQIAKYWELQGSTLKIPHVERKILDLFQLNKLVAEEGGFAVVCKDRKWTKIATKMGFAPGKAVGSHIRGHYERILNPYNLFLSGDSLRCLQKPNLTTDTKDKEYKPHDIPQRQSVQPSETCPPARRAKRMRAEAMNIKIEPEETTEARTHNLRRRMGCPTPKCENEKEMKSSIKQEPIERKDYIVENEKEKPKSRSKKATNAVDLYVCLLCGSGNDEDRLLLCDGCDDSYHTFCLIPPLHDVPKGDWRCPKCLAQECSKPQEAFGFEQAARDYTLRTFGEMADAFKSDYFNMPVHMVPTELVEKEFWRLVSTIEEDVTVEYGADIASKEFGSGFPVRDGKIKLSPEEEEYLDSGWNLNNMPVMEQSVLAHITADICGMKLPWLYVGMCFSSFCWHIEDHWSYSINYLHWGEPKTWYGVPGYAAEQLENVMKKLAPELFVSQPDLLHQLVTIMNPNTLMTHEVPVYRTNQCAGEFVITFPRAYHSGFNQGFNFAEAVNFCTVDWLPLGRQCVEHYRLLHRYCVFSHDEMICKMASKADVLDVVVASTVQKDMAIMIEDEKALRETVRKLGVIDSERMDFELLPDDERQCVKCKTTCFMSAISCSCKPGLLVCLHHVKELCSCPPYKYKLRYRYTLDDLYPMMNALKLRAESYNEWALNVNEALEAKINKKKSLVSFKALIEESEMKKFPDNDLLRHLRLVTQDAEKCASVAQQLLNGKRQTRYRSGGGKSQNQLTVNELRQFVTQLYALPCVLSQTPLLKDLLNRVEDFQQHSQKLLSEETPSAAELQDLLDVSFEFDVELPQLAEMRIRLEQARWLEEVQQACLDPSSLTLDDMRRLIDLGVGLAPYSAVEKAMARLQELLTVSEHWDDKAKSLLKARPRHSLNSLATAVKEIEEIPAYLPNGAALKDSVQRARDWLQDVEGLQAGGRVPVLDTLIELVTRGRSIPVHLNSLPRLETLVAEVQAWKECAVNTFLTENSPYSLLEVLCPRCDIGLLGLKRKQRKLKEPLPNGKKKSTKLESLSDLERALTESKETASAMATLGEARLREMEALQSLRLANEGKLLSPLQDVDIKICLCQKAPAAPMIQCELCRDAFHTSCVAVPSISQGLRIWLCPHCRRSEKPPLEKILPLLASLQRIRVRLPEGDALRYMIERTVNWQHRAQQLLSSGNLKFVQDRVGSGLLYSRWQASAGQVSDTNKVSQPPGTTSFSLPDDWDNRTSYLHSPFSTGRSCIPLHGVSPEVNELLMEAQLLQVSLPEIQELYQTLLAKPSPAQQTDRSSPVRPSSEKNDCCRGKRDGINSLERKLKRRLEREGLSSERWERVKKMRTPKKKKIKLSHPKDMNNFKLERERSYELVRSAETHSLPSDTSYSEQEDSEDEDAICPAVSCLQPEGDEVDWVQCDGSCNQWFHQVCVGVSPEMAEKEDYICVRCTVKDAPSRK
#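 KDM5BΔAP (200 nM final) in 50 mM HEPES pH 7.5, 0.01% Tween-20 was preincubated 10 min at RT with compound over a concentration range. Substrate mix (H3K4me3 12.5 µM, α-KG 25 µM, Fe²⁺, ascorbate, NAD⁺, FDH) was added, and NADH fluorescence change over 30 min gave dose-response curves.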
# An asterisk follows results filed as active; i = inactive; ? = inconclusive; . = not tested or not shown; ! = not confirmed by another sample; [ ] = another dose, or the depositor's remark. Unless noted, calls come from the whole dose curve; as a rule, active = well fitted curve in the direction sought with a large enough effect; inconclusive = small, poorly fitted or top-dose-only effect, or another doubt; inactive = no such curve, though single readings can be large; an effect the other way counts as inactive or inconclusive.
SMILES,SNCA viab count,IP6K1 inh,SNCA expr inhib,KDM5B inh
O=C(CN1CC2CC(C1)[C@H]1CCCC(=O)N1C2)NCCCN1CCCc2ccccc21 (stereo partly drawn),0.5%,-2.3,11.3%,14.1µM*
NC1CCC(n2cc(C(=O)NC3CCCN(c4ncccn4)C3)nn2)CC1 (stereo not drawn),-9.3%,8.2,3.5%,25.1µM*
COc1ccc(Cc2nc3nccc(-c4ccc(OC)c(OC)c4)n3n2)cc1,0.7%,-2.9,37.7%,20µM*
O=C(NC[C@H]1O[C@@H]2C[C@@H](CC(=O)N3CCC(F)(F)C3)O[C@@H]2[C@@H]1O)NC1CCCCC1,-1.9%[87.6 µM],7.0,-6.6%[87.6 µM],i
CCOc1ccc(CC(=O)N2CCN(c3cc(-c4ccc(OC)cc4)[nH]n3)CC2)cc1,-11.9%,5.4,0.3%,?
O=C(N[C@H](Cc1ccncc1)C1CC(O)C1)c1cccn2cnnc12 (stereo partly drawn),3.3%,-8.4,19.1%,22.4µM*
Cc1ccc(CC(=O)NCc2nnc3cc(-c4nc(C(C)C)no4)ccn23)cc1,-3.9%,12.6,-3.7%,25.1µM*
CN1CCN(c2cc(-c3cncc(N)c3)nc(N)n2)CC1,3.0%,15.1,2.4%,20µM*
COc1ccc(-c2ccc3c(c2)C(=O)N2CCN(C(=O)c4cccc(F)c4)C[C@@H]2C(=O)N3)cc1,-6.5%,2.6,28.1%,17.8µM*
COCC(=O)Nc1nc2c(s1)C[C@@H]1[C@](C)(CO)[C@H](O)CC[C@@]1(C)[C@@H]2CC(=O)NCc1ccc(OC)cc1,-0.6%,0.9,10.0%,i
COCCOc1cc(-c2noc([C@@H]3CCCN3Cc3ccncc3)n2)ccn1,3.9%[87.6 µM],14.4,-17.6%[87.6 µM],35.5µM*
COc1ccc(Cc2nc3nccc(-c4ccc(OC)cc4)n3n2)cc1,3.1%,2.3,32.0%,14.1µM*
CNC(=O)c1cccn2nccc12,0.9%[87.6 µM],3.5,-14.1%[87.6 µM],31.6µM*
COC(=O)N1CCC2(C1)N=C(c1ccccn1)C(=O)N2 (stereo not drawn),1.4%[87.6 µM],-1.5,-8.3%[87.6 µM],35.5µM*
Cc1cnc(Nc2ccc(N3CCN(C)CC3)cc2)nc1Nc1cccc(S(=O)(=O)NC(C)(C)C)c1,?,.,91.8%,.
Cc1ccc(-c2cc3c(=O)n(CCNC(=O)c4cccc(N(C)C)c4)ccn3n2)cc1C,-8.8%,-13.9,99.3%,17.8µM*
Cc1ccc(C(=O)N(CC#N)C2CC2)s1,.,.,.,i
CCc1noc(-c2ccn3c(CNC(=O)c4ccc(C)c(C)c4)nnc3c2)n1,10.3%,7.3,-22.6%,3.16µM*
COCCNC(=O)c1ccc2c(c1)N(C)C(CC(=O)NCC(C)C)CO2 (stereo not drawn),3.2%,16.1,-3.7%,?
COc1cc(Cl)ccc1-c1cccc(COc2cnc3c(ccn3CC(=O)O)c2)c1,2.9%[87.6 µM],-15.1,2.0%[87.6 µM],35.5µM*
Cc1ccc(-c2c(C(=O)NCCc3ccc(Cl)cc3)nc3sccn23)cc1,-8.6%,11.4,-6.5%,.
CN1Cc2cccn2CC1CNC(=O)c1cc(CN2CCOCC2)on1 (stereo not drawn),6.5%,-0.7,24.3%,17.8µM*
Cc1cc(NC(=O)c2cc(-c3ccc[nH]3)n[nH]2)ccc1F,-0.9%,21.8,69.4%,i
O=S1(=O)NCC2(CCN(Cc3ccc(Cl)s3)CC2)Oc2ncccc21,-7.8%,2.2,-21.0%,?
CN(C)CCNC(=O)c1ccc2c(=O)n3c(nc2c1)CCCCC3,5.5%,18.0,4.9%,i
SMILES,SNCA viab count,IP6K1 inh,SNCA expr inhib,KDM5B inh
COc1cccc(CNC(=O)[C@@]23CCCC[C@H]2N(CCc2ccccc2)C(=O)CC3)c1OC,7.2%,-11.7,-13.9%,i
COCCNc1ncc(-c2ccc(SC)cc2)c2c1OCC2,-0.8%[87.6 µM],-19.6,134.4%[87.6 µM],5.01µM*
CC1(C)CNC(=O)c2nc(CCSCc3ccco3)[nH]c2C1,-4.9%,-5.1,-15.5%,i
O=C(CCC1CCN(S(=O)(=O)c2ccccc2)CC1)NCc1ccc(F)cc1,-5.4%,8.5,3.3%,i
COc1ccc(S(=O)(=O)Nc2cc(N3CCCS3(=O)=O)ccc2C)cc1OC,.,.,.,i
COc1ccc([S+](=O)([O-])c2nnn3c2nc(N2CCOCC2)c2ccccc23)cc1,10.3%,4.5,41.3%,79.4µM*
O=C(C1CCCC1)N1CCN(c2ccnc3ccnn23)CC1,3.0%[87.6 µM],-8.5,8.1%[87.6 µM],.
COCCn1cc2c3c(cccc31)CN(C(=O)CCCc1ccccc1)CC2,-1.7%,12.3,-1.1%,25.1µM*
c1ccc(N2CCN(c3nc(N4CCCC4)c4nccnc4n3)CC2)cc1,.,.,.,i
Cc1ccccc1C(=O)NCc1nnc2cc(-c3nc(C4CC4)no3)ccn12,-24.1%,5.9,?,28.2µM*
COc1cccc(-c2cn3c(n2)N(C(=O)Cc2ccsc2)CCC3)c1,0.6%,3.6,37.4%,i
N#Cc1cccc(-c2ccc3ncnc(NCc4cccnc4)c3c2)c1,4.3%,.,3.9%,.
CN(C)C(=O)N1Cc2ccccc2OC2(CCN(C(=O)c3ccnc(N)c3)CC2)C1,1.2%,-3.8,7.0%,89.1µM*
COc1ccc(-c2noc(-c3ccc(N4CCCOCC4)nc3)n2)cc1,1.3%,0.7,72.6%,31.6µM*
NC(=O)C1CCN(c2cc(-c3noc([C@@H]4CCCN4Cc4ccccc4F)n3)ccn2)CC1,-8.8%,8.7,-17.7%,?
Cc1ccc2[nH]c(=O)c(CCC(=O)O)cc2c1,-2.8%,-2.9,26.8%,?
Cc1cc(-c2nc3ncccc3[nH]2)c(C)[nH]1,-2.8%[87.6 µM],7.9,151.2%[87.6 µM],?
Cn1cc(-c2cnc3[nH]cc(CC(=O)NCc4cccc(F)c4)c3c2)cn1,-1.5%[87.6 µM],-16.4,21.0%[87.6 µM],31.6µM*
COCCNC(=O)c1ccc2c(c1)N(C)C(CC(=O)NC(C)C)CO2 (stereo not drawn),6.8%,10.6,7.4%,20µM*
COc1cccc(C(=O)NCCn2ccn3nc(-c4ccc(C)c(C)c4)cc3c2=O)c1,-11.6%,-12.1,103.2%,i
CC1(C)[C@H](Cc2cc(CCO)on2)C[C@@H]1NCc1ccccn1,-17.5%[87.6 µM],-7.5,?,i
Cc1ccccc1-c1nccn2c(C3CN(C(=O)c4cc5ccccc5[nH]4)C3)ncc12,-27.4%[87.6 µM],0.3,-28.6%[87.6 µM],50.1µM*
COc1ccc(CNC(=O)c2ccc(-c3ccc(N4CCSCC4)nc3)cc2)cc1OC,9.1%,-3.6,9.1%,?
COCc1cccc(-c2n[nH]c3c2CC(=O)N(CC2CC2)C3)c1,-2.3%[87.6 µM],2.1,20.5%[87.6 µM],i
Cc1ccc(F)c(NC(=O)c2cc3c(N4CCSCC4)nc(C)cn3n2)c1,-1.1%,-10.2,50.2%,31.6µM*

# Compound activity (PubChem)
